# Compounds without any hit were thinned out: in the full panel of roughly 83,000, 20% have a hit.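 Step 1: grow cells in 96-well plates. Step 2: add test compound at a single concentration. Step 3: incubate 48 h. Step 4: record percent growth.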 Unmarked numbers belong to inactive results. Activity calls are given as the source filed them. Rule for the calls: active = growth percent below 10; inactive = the rest.
# Legend:
# Experiment in all cases: NCI-60 one-dose screen, 48 h (100 = growth as untreated, 0 = no growth, -100 = all killed)
# Details in all cases: 10 µM unless noted
# T-47D breast = tested on: T-47D breast
# BT-549 breast = tested on: BT-549 breast
# SW-620 colon = tested on: SW-620 colon
# MCF7 breast = tested on: MCF7 breast
# HCT-116 colon = tested on: HCT-116 colon
# HCC-2998 colon = tested on: HCC-2998 colon
# KM12 colon = tested on: KM12 colon
# MDA-MB-435 melanoma = tested on: MDA-MB-435 melanoma
Structure (SMILES),growth (T-47D breast),growth (BT-549 breast),growth (SW-620 colon),growth (MCF7 breast),growth (HCT-116 colon),growth (HCC-2998 colon),growth (KM12 colon),growth (MDA-MB-435 melanoma)
CN1CCN(c2ccc(NC(=O)c3nc4ccc5[nH]ncc5c4c4c3CCCC4)cc2C(F)(F)F)CC1,66.5%,90.6%,5% (active),24.6%,2.82% (active),21.1%,37.9%,–
O=C1COCCN1c1ccc(Nc2nc(Cl)nc(OCc3cn(Cc4ccccc4)nn3)n2)cc1,68.6%,90.3%,88.6%,62.4%,91.9%,63.7%,90.5%,–
O=C1c2cccc3cccc(c23)C(=O)N1N1C(=O)c2cccc3c(N4CCOCC4)ccc(c23)C1=O,91.7%,87.2%,–,94.9%,91.3%,–,100%,102%
O=C(/C=C/c1ccc(Cl)cc1)c1cccc(Nc2nc(Nc3ccccc3)nc(Nc3ccccc3)n2)c1,55.6%,118%,98.8%,-16.9% (active),29.5%,88.8%,86%,–
COc1ccc(-c2csc(NC(=O)CSc3nc(-c4ccccc4)cc(=O)[nH]3)n2)cc1,15.1%,8.89% (active),–,50.7%,35.8%,83.5%,73.9%,–
COc1ccccc1Nc1nc2c(s1)C1=CC[C@H]3[C@@H]4CC[C@H]([C@H](C)CCCC(C)C)[C@@]4(C)CC[C@@H]3[C@@]1(C)CC2,105%,110%,–,113%,102%,101%,101%,–
O=C(Nc1ccc(NC(=O)c2cc(=O)[nH]c3ccccc23)cc1)Nc1cccc(C(F)(F)F)c1,58.1%,62.8%,59.6%,70.7%,41.1%,–,53.3%,–
COc1ccc2c(c1)c(-c1noc(C(=O)c3cn(C)c4ccc(Br)cc34)n1)cn2C,90%,99.3%,105%,93%,92.4%,100%,106%,–
N#Cc1c(-c2cccs2)cc(-c2cccnc2)[nH]c1=O,103%,102%,101%,92.4%,104%,114%,106%,–
CNC(=O)c1cc(Oc2ccc3c(c2)sc2nc(-c4cc(OC)c(OC)c(OC)c4)cn23)ccn1,-4.73% (active),24%,77.4%,32.1%,55.2%,74.6%,66.3%,–
O=S(=O)(Nc1cc(Br)c(O)c2ccccc12)c1ccc(F)cc1,6.12% (active),100%,104%,49.1%,51%,97.8%,86.4%,–
COc1ccc2c(c1)[n+]([O-])c(C(=O)/C=C/C=C(\Cl)c1cc(OC)c(OC)c(OC)c1)c(C)[n+]2[O-],87.1%,74.9%,–,83.4%,80.6%,–,101%,93%
CC(=O)OC[C@]12CCC(C)(C)C[C@H]1[C@@]1(O)[C@H](O)C[C@@H]3[C@@]4(C)CCCNC(C)(C)[C@@H]4CC[C@@]3(C)[C@]1(C)CC2,104%,111%,109%,102%,104%,109%,113%,–
Nc1ncnc2c1N=C(c1ccc(Cl)cc1)CC(c1ccc3c(c1)OCO3)N2 (stereo not given),93.8%,95.5%,100%,81.2%,83.7%,–,103%,–
CN(C)CCNC(=O)c1cccc(-c2cnc3ccc(-c4ccc5c(c4)OCO5)nn23)c1,–,80.7%,52.8%,27.1%,5.58% (active),77.3%,17.6%,86%
Nc1c(C(=O)Nc2ccccc2Cl)sc2nc3c(cc12)C(O)CCC3 (stereo not given),–,52.1%,49.3%,24.4%,29.3%,64.3%,31.9%,1.93% (active)
C=C1C(=O)O[C@H]2[C@H]1CC/C(COC(=O)CSCCSCC(=O)OC/C1=C/CC[C@@]3(C)O[C@H]3[C@H]3OC(=O)C(=C)[C@@H]3CC1)=C\CC[C@@]1(C)O[C@@H]21,–,-16.3% (active),2.85% (active),18.1%,-31.6% (active),25.8%,51.1%,34.3%

Structure (SMILES),growth (T-47D breast),growth (BT-549 breast),growth (SW-620 colon),growth (MCF7 breast),growth (HCT-116 colon),growth (HCC-2998 colon),growth (KM12 colon),growth (MDA-MB-435 melanoma)
C1=CN2CC(c3ccccc3)=NNC2c2ccccc21 (stereo not given),–,61.7%,96.7%,67.3%,85.6%,–,99.4%,96.5%
CC1=Nc2cnc(Nc3ccc(OCCN4CCCC4)cc3)nc2Nc2ccccc21,–,88.2%,68.4%,75%,73.6%,72.2%,15.2%,72.2%
CCCCCCCCCCCCCCCC(N)c1ccccc1 (stereo not given),–,92.9%,-49.3% (active),-67.3% (active),-100% (active),-98.2% (active),-75.4% (active),6.53% (active)
Clc1ccc2c(c1)N(c1ncnc3ccc(-c4cnc5[nH]ncc5c4)cc13)CC2,–,22.6%,47.4%,18.2%,35.8%,36.6%,36.4%,31.1%
Cc1ccc(/C=C2\CN(C(=O)OC(C)(C)C)C/C(=C\c3ccc(C)cc3)C2=O)cc1,–,99.9%,5.21% (active),15.7%,-44.4% (active),29.5%,-16% (active),-44.4% (active)
COc1ccc(-c2cn(-c3cc(OC)c(OC)c(OC)c3)c(=O)n2C(C)=O)cc1,–,83.5%,96.2%,89%,85%,84.3%,93.3%,79.4%
CC(C)(C)c1cc(-c2nc3ccc(N4CCN(S(C)(=O)=O)CC4)cc3[nH]2)cc(C(C)(C)C)c1O,–,102%,97.2%,76.4%,81.7%,103%,27.6%,–
N#Cc1nc(-c2ccccc2)oc1S(=O)(=O)N1CCOCC1,–,86.6%,56.6%,32.5%,19.9%,104%,97.8%,89.4%
C=C1C(=O)O[C@H]2[C@H]1CC/C(COC(=O)NCc1cc[nH]c1)=C\CC[C@@]1(C)O[C@@H]21,–,55.6%,21.6%,34.8%,36.1%,95%,78.2%,34.2%
CCC(=C(c1ccc(OCCN2CCCC2)cc1)c1ccc(OCCN2CCCC2)cc1)c1ccc(Cl)cc1,–,69.5%,-77.7% (active),-76% (active),-81% (active),-93.7% (active),-74.2% (active),-91.2% (active)
S=C1CCSC(=S)N1CCCN1C(=S)CCSC1=S,–,89.4%,53%,20.8%,43%,96.2%,82.7%,59.6%
O=C1Nc2ccc(I)cc2C1=O,–,80.1%,65.2%,71.5%,71.8%,62.9%,82.8%,103%
CC1Cc2c(Cl)ncnc2N(C)c2ccc(F)cc21 (stereo not given),–,108%,106%,97.9%,87.5%,103%,99.9%,102%
COc1ccc(-c2cc(-c3ccc(Cl)cc3)c(C#N)c(=O)n2CCCCC(=O)Nc2ccccc2N)cc1,–,46.1%,71.8%,41.6%,24.4%,68.3%,39.4%,39%
Fc1ccc(-c2nn(-c3ccccc3)cc2-c2nc3ccccc3o2)cc1,–,66.4%,63.1%,50.9%,34.8%,101%,31.3%,27.8%
Cc1ccccc1Cn1cnc2ccc(-c3cc(NC(=O)c4ccc(NC5CCN(C)CC5)cc4)n[nH]3)cc21,–,68.2%,93.1%,77.1%,48.8%,90.5%,39.6%,61%
CC1=NN(c2nc(SCC(=O)Nc3nc4ccc(C)cc4s3)nc(-c3ccccc3)c2C#N)C(=O)C1,–,95.5%,102%,96.8%,101%,104%,101%,103%

# Reference: PubChem BioAssay (NCI)
